Reference: PubChem BioAssay (Tox21)
Records with an inconclusive call do not appear. Entries that show only a call come without a potency. A number with no mark means an inactive call. Calls of active or inactive are those of the source. Calls come from the whole dose curve; as a rule, active = well fitted activation curve with a large enough effect in the signal ratio in the repeat runs (not every such curve was filed as active); inconclusive = weak or mixed curves; inactive = flat fitted curve, though single readings scatter; the % refers to the signal ratio.

test: qHTS assay to identify small molecule agonists of H2AX (AID 1224845); conditions: CHO-K1 phospho-H2AX Ser139 HTRF, 3 h; series mostly up to 154 µM
Excerpt: National Center for Advancing Translational Sciences [NCATS]
NIH Chemical Genomics Center [NCGC]
U.S. Environmental Protection Agency [EPA]
National Institutes of Environmental Health Sciences [NIEHS]
National Toxicology Program [NTP]
U.S. Food and Drug Administration [FDA]
HTRF phospho-H2AX (Ser139) assay (Cisbio Bioassays, US) enables the quantitative detection of the histone variant H2AX when phosphorylated on serine 139. When double-stranded DNA breaks, either by ionizing radiation or endogenous physiological processes, H2AX becomes phosphorylated at Ser139. This phospho-Ser139 serves as a sensitive biomarker for the detection of such breaks, localizing the site of DNA repair. So, HTRF phospho-H2AX Ser139 is a pertinent assay to study genome stability, the cell cycle, DNA repair, and it serves as a biomarker for cancer, and to understand aging. Wild type CHO-K1 cells were used to identify the inducers of Phospho-H2AX Ser 139 from the Tox21 10K compound collections.
Tox21 Assay Protocol Summary:
The CHO-K1 cells suspended in culture medium containing 10% FBS were dispensed at 1000 cells/ 3 ul/well in 1536-well white wall/solid bottom plates (Greiner Bio-One North America, NC) using a Multidrop Combi (Thermo Fisher Scientific Inc., Waltham, MA). After the assay plates were incubated at 37C overnight, 23 nl of compounds at 15 concentrations (from 5-48 columns) or positive control (from 1 to 4 columns) were transferred to the assay plates using a Pintool station (Wako, San Diego, CA) into each well resulting in a final DMSO concentration of 0.76%. After 3hr incubation at 37C, 1 uL/well Supplemented Lysis buffer (diluted 100 fold blocking reagent in lysis buffer) (HTRF Phospho-H2A.X (S139) Assay kit from Cisbio US Inc., Bedford, MA) was added using a Flying Reagent Dispenser (FRD) (Aurora Discovery, CA). After 10sec spin at 1000 rpm in a plate centrifuge, the assay plates were incubated at room temperature for 30 min. Then followed by the addition of 1 uL/well detection buffer (containing a mixture of two antibodies, one labeled with cryptate, Anti pH2AX (S139)-K and another labeled with d2, Anti H2AX-d2) using FRD. After incubation at room temperature for 24 hr, the time resolved fluorescence at excitation 320 nm and emissions at 665 nm and 620 nm was measured using an Envision plate reader (PerkinElmer, Waltham, MA).
Potency is the fitted concentration of half-maximal effect.

| Compound | Potency | activation (H2AX phosphorylation) |
| --- | --- | --- |
| O=Cc1cccc(Br)c1 | inactive |  |
| Nc1ccccn1 | inactive |  |
| CCCCCCCC1CCCC1=O (stereo not given) | inactive |  |
| Nc1ccn([C@@H]2O[C@H](CO)[C@@H](O)C2O)c(=O)n1 (stereo not given in full) | 56.6 µM (active) |  |
| CC(=O)c1cnccn1 | inactive |  |
| CCO[Si](OCC)(OCC)c1ccccc1 | inactive |  |
| CCCc1ncc(C[n+]2ccccc2C)c(N)n1 | inactive |  |
| O=C(O)Cc1csc(-c2ccc(Cl)cc2)n1 | inactive |  |
| CN(C)CCCCCCN(C)C | inactive |  |
| CN(C)CCN(C)CCN(C)C | inactive |  |
| Cc1ccc(C(=O)c2ccc(CC(=O)O)n2C)cc1 | inactive |  |
| O=C(c1ccccc1)C1(O)CCCCC1 | inactive |  |
| CC(C)(N)C#N | inactive |  |
| [K+] | inactive |  |
| COc1cc(-c2ccc(=O)[nH]n2)ccc1OC(F)F | inactive |  |
| Nc1ccn([C@@H]2O[C@H](CO)[C@@H](O)[C@@H]2O)c(=O)n1 | 20.1 µM (active) |  |
| CCN[C@@H]1C[C@H](N)[C@@H](OC2OC(CN)=CCC2N)[C@H](O)[C@H]1O[C@H]1OC[C@](C)(O)[C@H](NC)[C@H]1O (stereo not given in full) |  | -3.19% [at 0.582 µM] |
| O=C(O)c1cn(C2CC2)c2cc(N3CCNCC3)c(F)cc2c1=O | inactive |  |
| O=S(=O)(O)c1cccc2c(S(=O)(=O)O)cccc12 | inactive |  |
| CC(=O)c1ccccc1[N+](=O)[O-] | inactive |  |

| Compound | Potency | activation (H2AX phosphorylation) |
| --- | --- | --- |
| COC(=O)Nc1ccc(Cl)c(Cl)c1 | inactive |  |
| CC(C)(C)C(=O)c1ccccc1 | inactive |  |
| C[C@H]1[C@H](NC(=O)/C(=N/OC(C)(C)C(=O)O)c2csc(N)n2)C(=O)N1S(=O)(=O)O (stereo in doubt) | inactive |  |
| C[C@@H]1C[C@H]2[C@@H]3C[C@H](F)C4=CC(=O)C(Cl)=C[C@]4(C)[C@@]3(F)[C@@H](O)C[C@]2(C)[C@@]1(O)C(=O)CO | inactive |  |
| CCN1CCOCC1 | inactive |  |
| Cc1cccc(C)c1NC(=O)CC12CCCN1CCC2 | inactive |  |
| NC(CCC(=O)O)C(=O)O (stereo not given) | inactive |  |
| Cc1cc(C)c(N=Nc2c(O)c(S(=O)(=O)O)cc3cc(S(=O)(=O)O)ccc23)cc1C |  | 1.25% [at 14 µM] |
| CC(C)CCCO | inactive |  |
| O=S(=O)(O)c1cccc(S(=O)(=O)O)c1 | inactive |  |
| CCCCCC(=O)OCCc1ccccc1 | inactive |  |
| Cc1ccccc1N=C(N)N=C(N)N | inactive |  |
| CCN1C=CN(C)C1C (stereo not given) | inactive |  |
| COc1c(N2CCNC(C)C2)c(F)cc2c(=O)c(C(=O)O)cn(C3CC3)c12 (stereo not given) | inactive |  |
| CCCCOCCOC(=O)CCCCCCCCC(=O)OCCOCCCC | inactive |  |
| CC[N+](CC)(CC(=O)Nc1c(C)cccc1C)Cc1ccccc1 (tested in a mixture with another compound) | inactive |  |
| CC12CCC(C(=O)C1=O)C2(C)C (stereo not given) | inactive |  |
| CC[C@H]1OC(=O)[C@H](C)[C@@H](O[C@H]2C[C@@](C)(OC)[C@@H](O)[C@H](C)O2)[C@H](C)[C@@H](O[C@@H]2O[C@H](C)C[C@H](N(C)C)[C@H]2O)[C@](C)(OC)C[C@@H](C)C(=O)[C@H](C)[C@@H](O)[C@]1(C)O | inactive |  |
| CC(C)(CCC(=O)O)C(=O)O | inactive |  |
| CC(C)NNC(=O)c1ccncc1 | inactive |  |
